Reference: PubChem BioAssay (NCATS)
Records with an inconclusive call do not appear. Where a call stands in place of a potency, no number is given. Values without a mark were called inactive. The source made the active and inactive calls. The call rests on the fitted dose curve; in most records, active means well fitted inhibition curve with a large enough effect; inconclusive means small, poorly fitted or top-dose-only effect; inactive means no such curve, though single readings can be large or run the other way.

Columns and labels:
[1] = system: Zika virus NS2B-NS3 protease (unlinked complex); assay: Primary screen GU Rhodamine qHTS for Zika virus inhibitors: Unlinked NS2B-NS3 protease assay (AID 1347159); further: nearly all actives have a fitted effect of over 60% in size; further: potency means the concentration at half of the fitted maximal effect
Procedure, shortened: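 Compounds, tested up to 114 microM, were incubated for 15 minutes with 25 nM unlinked NS2B-NS3 protease at pH 8.0. Cleavage of 1.5 microM Rhodamine110 substrate was then followed by fluorescence for 15 minutes.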

[2] = system: Zika virus NS2B-NS3 protease (linked construct); assay: Primary screen NINDS Rhodamine qHTS for Zika virus inhibitors (AID 1347160); further: nearly all actives have a fitted effect of over 55% in size; further: potency means the concentration at half of the fitted maximal effect
Procedure, shortened: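 Percent inhibition, normalized to uninhibited and enzyme-free controls, is fitted to a 4-parameter Hill equation. Fluorescence change comes from a 15-min cleavage of 1.5 microM bis-peptide Rhodamine110 substrate by 25 nM linked NS2B-NS3 at room temperature.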

[3] = Tertiary RLuc qRT-PCR qHTS assay for Zika virus inhibitors (AID 1347169); further: top concentration of the series differs between compounds; nearly all actives have a fitted effect of over 55% in size
Procedure, shortened: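 Luminescence read-out: live-cell Renilla luciferase substrate applied to infected Vero cells, signal measured after 1-1.5 hrs. Cells had received compound before ZIKV-RLuc (Cambodian strain, MOI 1-2) infection and were incubated 48-72 hrs at 37 degrees C.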

Row | Compound | Potency [1] | Potency [2] | Potency [3]
1 | C=C1C(=O)O[C@@H]2/C=C(\CO)CC/C=C(\CO)[C@H](OC(C)=O)C(OC(=O)C(C)CC)C12 (some centres undefined) | inactive | inactive | 
2 | C=C1C(=O)O[C@H]2C[C@@H](C)[C@@H]3CCC(=O)[C@@]3(C)C[C@H]12 | inactive | inactive | 
3 | C[C@@H](NC(=O)[C@H](O)c1cc(F)cc(F)c1)C(=O)N[C@@H]1C(=O)N(C)c2ccccc2-c2ccccc21 |  | inactive | 
4 | CCCn1ncc(CN2CCCC(C(=O)c3cccc(OC(C)C)c3)C2)c1C (centres undefined) | inactive | inactive | 
5 | COc1ccc(-c2cnc3c(-c4cccc5ncccc45)cnn3c2)cc1 | inactive | inactive | 
6 | CC1(C)Oc2ncnc(N)c2N=C1c1ccc(C23CCC(CC(=O)O)(CC2)CC3)cc1 | 50.1 µM (active) | inactive | 
7 | CCOc1ccc(CCNC(=O)c2cc3sc(Cl)cc3n2C)cc1OCC | inactive | inactive | 
8 | O=C(c1ccc(Cl)cc1)N1CCN(c2ccnc3cc(Cl)ccc23)CC1 |  | inactive | 
9 | CCN1CCN(Cc2ccc(C(=O)Nc3ccc(C)c(Oc4ccc5c(c4)CC(=O)N5)c3)cc2C(F)(F)F)CC1 | inactive | inactive | 
10 | CCN1CCN(Cc2ccc(NC(=O)c3ccc(C)c(Oc4ncnc5[nH]c(C)cc45)c3)cc2C(F)(F)F)CC1 | inactive | inactive | 
11 | CCC(C)/C=C(C)/C=C/C1=CC2=C(Cl)C(=O)C(C)(OC(C)=O)C(=O)C2(O)C(OC)O1 (centres undefined) | 28.2 µM (active) | 11.2 µM (active) | 
12 | O=C(Nc1cccc(C(F)(F)F)c1)Nc1ccc(Br)cc1-c1nn[nH]n1 | 3.16 µM (active) | 17.8 µM (active) | 
13 | C=C1CC2OC(=O)C(=C)C2C(OC(=O)/C(C)=C\C)CC2(C)OC1=CC2=O (centres undefined) | inactive | inactive | 
14 | O=C(NCc1cccs1)c1cc2nc(-c3ccco3)cc(C(F)(F)Cl)n2n1 |  | inactive | 
15 | COc1cc2ncc(-c3ccccc3)nc2cc1OC | inactive | inactive | 
16 | C=C1C(=O)OC2/C=C(\C)CC/C=C(\C=O)C(OC)C(OC(=O)C(C)CC)C12 (centres undefined) |  | inactive | 
17 | O=C(NC[C@H]1CN(c2ccc(N3CCOCC3=O)cc2)C(=O)O1)c1ccc(Cl)s1 | inactive | inactive | 

Row | Compound | Potency [1] | Potency [2] | Potency [3]
18 | COc1ccc(CN2CCN(CCCSc3cc(C(C)(C)C)c(O)c(C(C)(C)C)c3)CC2)c(OC)c1OC |  | inactive | 
19 | NC(=O)CCCSc1nc(N)nc(-c2c(Cl)cc3c4c(cccc24)COC3)n1 | inactive | inactive | 
20 | C/C(=C\Cc1c(O)c(Cl)c(C)c(C=O)c1O)CC/C=C(\C)[C@H]1CC(=O)C(C)(C)O1 |  | inactive | 
21 | C/C(=N\N=C(N)N)c1cc(NC(=O)CCCCCCCCC(=O)Nc2cc(/C(C)=N/N=C(N)N)cc(/C(C)=N/N=C(N)N)c2)cc(/C(C)=N/N=C(N)N)c1 |  | inactive | 
22 | CC(C)CCNC(=O)c1ccc2c(c1)nc(Nc1n[nH]c3ccc(-c4ccccc4OC(F)(F)F)cc13)n2C1CCC(O)CC1 (centres undefined) |  | inactive | 
23 | CCCN(CCc1ccsc1)C1CCc2c(O)cccc2C1 (centres undefined) | inactive | inactive | 
24 | O=C(Nc1nnc(-c2ccc3c(c2)OCCO3)o1)C1CCCCC1 | inactive | inactive | 
25 | C=C1C(=O)O[C@H]2CC(=C)[C@H]3CC[C@@](C)(O)[C@@H]3CC12 (some centres undefined) | 11.2 µM (active) | inactive | inactive
26 | CC(C)n1nc(C#Cc2ccccc2)c2c(N)ncnc21 | inactive | inactive | 
27 | CN(C)CC1CCn2c(c(C3=C(c4cn(C)c5ccccc45)C(=O)NC3=O)c3ccccc32)C1 (centres undefined) |  | inactive | 
28 | COc1ccc(-c2cc3onc(-c4ccncc4)c3c(=O)n2C)cc1 | inactive | inactive | 
29 | Cc1[nH]c2ccccc2c1CCNCc1ccc(/C=C/C(=O)NO)cc1 |  | inactive | 
30 | O=C(Nc1ccccc1Br)NC1CCN(c2ccc(C(F)(F)F)cn2)C1 (centres undefined) |  | inactive | 
31 | Cc1ccc(S(=O)(=O)N2CCC[C@H]2c2ccc(F)cc2)cc1 | inactive | inactive | 
32 | Cc1c(C2=CCN(C(=O)N(C)C(C)C)CC2)nnn1-c1cccnc1F |  | inactive | 
33 | CC(C)(C)c1ccc2c(c1)CC[C@H]2NC(=O)Nc1cccc2[nH]ncc12 |  | inactive | 
